Targets with a hit are over-represented here; the source holds about 7,900 in all. About 0.6% of all pairs of compound and target were hits.
Legend:
Assay in all cases: log2 fold change, soluble protein after heating vs DMSO (PISA); higher = thermal stabilisation; K562 cells, 10 uM, 30 min; active = over 0.2 and 3.5 SD of the protein, either way, in both replicates (recomputed)
[1] = target: ZEB2 (UniProt O60315)
In short: (§1)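 Values are thermal stability changes relative to control samples and are taken from duplicates. They are stated as log2 fold changes. Before quantification by TMTpro 16plex LC-MS/MS with equalised channel sums, K562 cells at 2×10^6 cells/mL were treated with 10 μM compound for 30 min, heated in aliquots for 3 min across 48°C-58°C, pooled, extracted in PBS with 0.5% NP-40 at 4°C, and centrifuged at 21,000xg for 90 min to give the soluble supernatant.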

[2] = target: ZER1 (UniProt Q7Z7L7)
In short: as §1

[3] = target: ZFAND5 (UniProt O76080)
In short: as §1

[4] = target: ZFAND6 (UniProt Q6FIF0)
In short: as §1

[5] = target: ZFP91 (UniProt Q96JP5)
In short: as §1

[6] = target: ZFPL1 (UniProt O95159)
In short: as §1

[7] = target: ZMAT2 (UniProt Q96NC0)
In short: as §1

[8] = target: ZMYM1 (UniProt Q5SVZ6)
In short: as §1

[9] = target: ZMYM3 (UniProt Q14202)
In short: as §1

[10] = target: ZNF143 (UniProt P52747)
In short: as §1

[11] = target: ZNF217 (UniProt O75362)
In short: as §1

[12] = target: ZNF239 (UniProt Q16600)
In short: as §1

[13] = target: ZNF511 isoform 1 (UniProt Q8NB15)
In short: as §1

[14] = target: ZNF579 (UniProt Q8NAF0)
In short: as §1

[15] = target: ZNF580 (UniProt Q9UK33)
In short: as §1

[16] = target: ZNF609 (UniProt O15014)
In short: as §1

[17] = target: ZNF622 (UniProt Q969S3)
In short: as §1

[18] = target: ZRANB2 (UniProt O95218)
In short: as §1

[19] = target: ZNF277 (UniProt Q9NRM2)
In short: as §1

[20] = target: ZNF512 (UniProt Q96ME7)
In short: as §1

Measured: log2 fold change

Sequence of ZMAT2 (Q96NC0 whole entry, looked up): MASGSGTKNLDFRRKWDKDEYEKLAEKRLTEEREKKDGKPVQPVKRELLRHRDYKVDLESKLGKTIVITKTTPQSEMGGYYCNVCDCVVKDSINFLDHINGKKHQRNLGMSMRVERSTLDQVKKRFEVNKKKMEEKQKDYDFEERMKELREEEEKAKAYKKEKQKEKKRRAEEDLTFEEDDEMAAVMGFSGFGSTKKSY
Sequence of ZNF512 (Q96ME7 whole entry, looked up): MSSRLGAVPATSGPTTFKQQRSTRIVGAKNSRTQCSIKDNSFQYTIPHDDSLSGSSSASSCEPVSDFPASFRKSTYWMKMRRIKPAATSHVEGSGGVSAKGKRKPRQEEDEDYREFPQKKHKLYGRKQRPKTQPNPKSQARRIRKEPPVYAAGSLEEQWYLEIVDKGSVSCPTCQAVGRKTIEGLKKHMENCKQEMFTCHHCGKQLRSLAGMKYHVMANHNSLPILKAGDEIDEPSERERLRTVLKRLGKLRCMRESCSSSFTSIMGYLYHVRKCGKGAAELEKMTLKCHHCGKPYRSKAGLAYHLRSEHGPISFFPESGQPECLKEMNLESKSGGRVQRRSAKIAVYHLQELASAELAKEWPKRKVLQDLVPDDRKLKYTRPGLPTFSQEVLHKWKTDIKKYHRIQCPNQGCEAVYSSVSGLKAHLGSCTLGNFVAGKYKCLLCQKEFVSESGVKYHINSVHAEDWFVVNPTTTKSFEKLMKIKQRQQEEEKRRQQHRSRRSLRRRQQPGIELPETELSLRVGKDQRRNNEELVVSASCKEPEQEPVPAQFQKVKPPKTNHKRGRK
Sequence of ZNF239 (Q16600 whole entry, looked up): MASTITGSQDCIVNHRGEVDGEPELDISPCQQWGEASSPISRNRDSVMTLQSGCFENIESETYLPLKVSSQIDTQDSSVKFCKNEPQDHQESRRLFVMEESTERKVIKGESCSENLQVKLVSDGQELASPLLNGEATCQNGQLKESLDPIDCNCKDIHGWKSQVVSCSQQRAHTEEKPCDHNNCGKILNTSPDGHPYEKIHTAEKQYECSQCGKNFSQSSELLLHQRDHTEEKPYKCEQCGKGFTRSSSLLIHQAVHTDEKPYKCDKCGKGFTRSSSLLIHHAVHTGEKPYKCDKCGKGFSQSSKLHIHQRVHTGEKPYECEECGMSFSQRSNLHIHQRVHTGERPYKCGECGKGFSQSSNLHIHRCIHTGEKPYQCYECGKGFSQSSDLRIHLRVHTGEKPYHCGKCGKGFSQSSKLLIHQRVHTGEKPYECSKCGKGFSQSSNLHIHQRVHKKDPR
Sequence of ZFPL1 (O95159 whole entry, looked up): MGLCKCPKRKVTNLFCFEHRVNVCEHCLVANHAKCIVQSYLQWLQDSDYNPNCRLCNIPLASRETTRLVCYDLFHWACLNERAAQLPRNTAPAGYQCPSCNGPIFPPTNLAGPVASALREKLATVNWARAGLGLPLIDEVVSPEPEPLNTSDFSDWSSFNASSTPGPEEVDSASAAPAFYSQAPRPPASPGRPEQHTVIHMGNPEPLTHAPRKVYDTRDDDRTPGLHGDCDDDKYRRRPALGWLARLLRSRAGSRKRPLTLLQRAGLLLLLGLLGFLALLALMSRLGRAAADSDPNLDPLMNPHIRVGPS
Sequence of ZMYM3 (Q14202 whole entry, looked up): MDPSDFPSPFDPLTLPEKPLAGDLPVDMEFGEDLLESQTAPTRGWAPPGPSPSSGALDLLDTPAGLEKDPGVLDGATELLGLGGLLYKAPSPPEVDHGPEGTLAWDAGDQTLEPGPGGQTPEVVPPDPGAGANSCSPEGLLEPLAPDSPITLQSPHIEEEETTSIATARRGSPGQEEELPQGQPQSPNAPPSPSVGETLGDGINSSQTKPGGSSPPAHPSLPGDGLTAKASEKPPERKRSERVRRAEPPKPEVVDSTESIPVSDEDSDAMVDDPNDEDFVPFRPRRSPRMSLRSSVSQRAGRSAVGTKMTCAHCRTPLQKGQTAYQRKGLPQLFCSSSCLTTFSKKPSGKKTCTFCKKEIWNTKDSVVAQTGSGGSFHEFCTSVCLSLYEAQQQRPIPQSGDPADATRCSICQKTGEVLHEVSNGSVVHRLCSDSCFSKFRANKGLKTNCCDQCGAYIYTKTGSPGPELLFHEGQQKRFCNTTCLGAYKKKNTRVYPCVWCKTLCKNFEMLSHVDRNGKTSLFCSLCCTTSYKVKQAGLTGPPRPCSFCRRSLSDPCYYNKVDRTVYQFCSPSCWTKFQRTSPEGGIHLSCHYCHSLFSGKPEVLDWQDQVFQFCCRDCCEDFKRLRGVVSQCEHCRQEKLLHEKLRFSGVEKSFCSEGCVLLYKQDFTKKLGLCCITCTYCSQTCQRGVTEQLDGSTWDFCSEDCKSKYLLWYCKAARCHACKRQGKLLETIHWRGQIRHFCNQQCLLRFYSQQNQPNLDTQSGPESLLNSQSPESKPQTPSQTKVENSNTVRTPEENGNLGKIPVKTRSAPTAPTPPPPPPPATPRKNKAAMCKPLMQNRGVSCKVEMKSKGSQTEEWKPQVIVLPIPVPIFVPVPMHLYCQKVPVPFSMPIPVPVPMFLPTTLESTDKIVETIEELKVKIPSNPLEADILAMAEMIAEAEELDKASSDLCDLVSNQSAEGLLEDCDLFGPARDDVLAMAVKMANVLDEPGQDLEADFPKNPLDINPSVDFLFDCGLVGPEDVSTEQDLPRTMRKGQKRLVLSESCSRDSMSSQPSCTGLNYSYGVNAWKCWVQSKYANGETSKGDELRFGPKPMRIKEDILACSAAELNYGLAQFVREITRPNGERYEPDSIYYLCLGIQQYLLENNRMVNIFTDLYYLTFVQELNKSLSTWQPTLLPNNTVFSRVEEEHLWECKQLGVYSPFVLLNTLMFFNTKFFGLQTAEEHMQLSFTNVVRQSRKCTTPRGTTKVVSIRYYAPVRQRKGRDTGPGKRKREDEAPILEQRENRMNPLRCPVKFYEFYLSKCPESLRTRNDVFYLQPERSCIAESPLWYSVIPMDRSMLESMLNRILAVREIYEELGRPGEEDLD
Sequence of ZFP91 (Q96JP5 whole entry, looked up): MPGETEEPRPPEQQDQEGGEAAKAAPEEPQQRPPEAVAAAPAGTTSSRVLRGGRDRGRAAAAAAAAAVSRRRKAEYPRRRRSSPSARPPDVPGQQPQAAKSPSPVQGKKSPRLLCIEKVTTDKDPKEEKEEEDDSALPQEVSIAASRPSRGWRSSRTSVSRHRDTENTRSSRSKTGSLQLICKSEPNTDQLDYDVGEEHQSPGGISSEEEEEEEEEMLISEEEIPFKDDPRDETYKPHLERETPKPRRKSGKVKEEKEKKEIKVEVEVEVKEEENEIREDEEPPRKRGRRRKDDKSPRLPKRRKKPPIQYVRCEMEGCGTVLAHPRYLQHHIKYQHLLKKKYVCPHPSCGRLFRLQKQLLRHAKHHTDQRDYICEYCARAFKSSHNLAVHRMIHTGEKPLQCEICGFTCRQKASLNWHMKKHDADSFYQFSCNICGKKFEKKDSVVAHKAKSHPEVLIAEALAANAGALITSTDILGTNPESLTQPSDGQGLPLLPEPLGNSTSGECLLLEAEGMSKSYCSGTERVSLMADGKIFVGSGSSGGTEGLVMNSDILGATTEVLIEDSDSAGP
Sequence of ZRANB2 (O95218 whole entry, looked up): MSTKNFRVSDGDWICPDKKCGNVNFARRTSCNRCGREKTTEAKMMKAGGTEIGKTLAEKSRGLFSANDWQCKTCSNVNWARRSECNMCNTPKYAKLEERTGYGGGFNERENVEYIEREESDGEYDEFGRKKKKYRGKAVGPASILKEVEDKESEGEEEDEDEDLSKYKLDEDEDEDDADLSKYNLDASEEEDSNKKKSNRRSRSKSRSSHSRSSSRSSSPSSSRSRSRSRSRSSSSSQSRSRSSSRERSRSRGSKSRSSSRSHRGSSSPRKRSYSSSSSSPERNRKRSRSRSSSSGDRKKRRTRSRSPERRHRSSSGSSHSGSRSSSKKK
Sequence of ZEB2 (O60315 whole entry, looked up): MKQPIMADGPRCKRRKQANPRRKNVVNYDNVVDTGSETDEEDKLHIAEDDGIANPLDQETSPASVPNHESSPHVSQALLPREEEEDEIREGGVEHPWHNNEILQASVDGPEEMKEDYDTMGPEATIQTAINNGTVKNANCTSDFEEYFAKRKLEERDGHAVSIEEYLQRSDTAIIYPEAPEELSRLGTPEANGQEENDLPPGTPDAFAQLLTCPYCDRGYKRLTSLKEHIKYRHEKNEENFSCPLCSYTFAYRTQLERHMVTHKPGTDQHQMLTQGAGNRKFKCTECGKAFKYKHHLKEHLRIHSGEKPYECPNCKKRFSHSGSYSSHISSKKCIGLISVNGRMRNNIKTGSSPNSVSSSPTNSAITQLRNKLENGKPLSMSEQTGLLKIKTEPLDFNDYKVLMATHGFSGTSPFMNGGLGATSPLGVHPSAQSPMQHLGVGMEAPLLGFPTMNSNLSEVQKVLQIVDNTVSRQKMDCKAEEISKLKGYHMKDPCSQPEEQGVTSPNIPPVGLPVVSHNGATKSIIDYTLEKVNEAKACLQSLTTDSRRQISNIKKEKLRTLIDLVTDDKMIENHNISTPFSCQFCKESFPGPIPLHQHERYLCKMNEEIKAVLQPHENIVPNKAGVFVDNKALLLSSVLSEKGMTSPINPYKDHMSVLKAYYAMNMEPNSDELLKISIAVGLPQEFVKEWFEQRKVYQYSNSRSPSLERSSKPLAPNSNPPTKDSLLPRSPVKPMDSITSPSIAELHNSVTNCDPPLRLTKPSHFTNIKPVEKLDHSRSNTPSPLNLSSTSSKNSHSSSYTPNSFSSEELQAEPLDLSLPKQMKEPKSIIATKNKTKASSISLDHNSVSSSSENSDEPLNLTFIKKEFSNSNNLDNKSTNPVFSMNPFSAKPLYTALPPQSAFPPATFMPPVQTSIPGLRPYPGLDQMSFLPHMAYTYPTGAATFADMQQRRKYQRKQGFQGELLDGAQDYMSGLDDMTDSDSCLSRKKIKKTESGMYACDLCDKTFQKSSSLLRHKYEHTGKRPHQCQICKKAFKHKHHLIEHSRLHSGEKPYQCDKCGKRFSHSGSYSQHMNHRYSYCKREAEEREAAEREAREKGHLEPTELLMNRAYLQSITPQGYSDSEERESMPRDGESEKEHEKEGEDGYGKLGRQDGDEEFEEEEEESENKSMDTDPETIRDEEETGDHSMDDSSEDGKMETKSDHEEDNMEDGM

Cc1ccc(NC(=O)c2cccc(C(C)(C)C#N)c2)cc1Nc1ccc2ncn(C)c(=O)c2c1
inactive: [1] -0.027 | [2] -0.041 | [3] -0.064 | [4] 0.069 | [5] 0.017 | [6] 0.061 | [7] 0.209 | [8] -0.071 | [9] -0.092 | [10] -0.023 | [11] 0.075 | [12] -0.002 | [13] -0.026 | [14] 0.043 | [15] -0.174 | [16] -0.046 | [17] 0.048 | [18] 0.034

CC[C@@H]1C(=O)N(C)c2cnc(Nc3ccc(C(=O)NC4CCN(C)CC4)cc3OC)nc2N1C1CCCC1
inactive: [2] -0.032 | [3] 0.052 | [4] 0.058 | [5] 0.104 | [6] -0.027 | [7] 0.017 | [8] 0.202 | [9] 0.015 | [10] -0.018 | [11] 0.029 | [19] 0.328 | [13] -0.041 | [14] -0.017 | [15] 0.037 | [16] 0.047 | [17] 0.069 | [18] 0.022

CC(=O)c1cnc2ccc(-c3cc(Cl)c(O)c(Cl)c3)nc2c1N[C@H]1CC[C@H](CN(C)C)CC1
inactive: [2] 0.009 | [3] -0.025 | [4] 0.041 | [5] 0.018 | [6] 0.023 | [7] -0.001 | [8] 0.055 | [9] -0.004 | [10] -0.044 | [11] -0.125 | [12] -0.439 | [19] -0.017 | [13] -0.005 | [20] -0.15 | [14] -0.187 | [16] -0.071 | [17] 0.096 | [18] 0.017

C/C(=N\NC(=O)c1cccc(S(=O)(=O)N2CCOCC2)c1)c1cc(Cl)ccc1O
active: [13] -0.402
inactive: [2] 0.019 | [3] -0.018 | [4] -0.075 | [5] -0.069 | [6] 0.099 | [7] 0.001 | [8] -0.174 | [9] -0.004 | [10] 0.127 | [11] 0.074 | [12] 0.019 | [19] -0.031 | [20] -0.085 | [14] 0.147 | [16] -0.048 | [17] 0.015 | [18] -0.067

O=C1c2ccccc2-c2n[nH]c3cccc1c23
inactive: [2] -0.009 | [3] -0.055 | [4] -0.055 | [5] -0.004 | [6] -0.055 | [7] 0.018 | [8] 0.001 | [9] -0.093 | [10] -0.077 | [11] 0.03 | [12] 0.004 | [19] 0.065 | [13] 0.041 | [20] 0.161 | [14] 0.279 | [16] 0.002 | [17] 0.042 | [18] -0.059

CN1CC[C@H](c2c(O)cc(O)c3c(=O)cc(-c4ccccc4Cl)oc23)[C@H](O)C1 [alvocidib]
inactive: [2] -0.131 | [3] 0.041 | [4] 0.028 | [5] 0.108 | [6] -0.038 | [7] 0.047 | [8] 0.016 | [9] 0.14 | [10] -0.125 | [11] -0.164 | [12] 0.226 | [19] 0.169 | [13] -0.143 | [20] -0.002 | [14] -0.034 | [16] 0.077 | [17] 0.085 | [18] 0.068

CN1CCN(c2nc(C3=C(c4c[nH]c5ccccc45)C(=O)NC3=O)c3ccccc3n2)CC1 [sotrastaurin]
inactive: [1] -0.056 | [2] 0.078 | [3] 0.11 | [4] 0.13 | [5] 0.105 | [6] 0.003 | [7] -0.088 | [8] 0.027 | [9] 0.027 | [10] -0.031 | [11] -0.019 | [12] 0.144 | [13] 0.001 | [14] 0.014 | [15] 0.039 | [16] 0.016 | [17] 0.018 | [18] -0.027

COc1cc(C(=O)O)ccc1NC(=O)[C@@H]1N[C@@H](CC(C)(C)C)[C@](C#N)(c2ccc(Cl)cc2F)[C@H]1c1cccc(Cl)c1F [idasanutlin]
inactive: [2] -0.188 | [3] 0.079 | [4] -0.096 | [5] 0.029 | [6] -0.026 | [7] 0.061 | [8] 0.085 | [9] 0 | [10] 0.07 | [11] -0.027 | [12] -0.031 | [19] -0.003 | [13] 0.128 | [20] 0.3 | [14] -0.116 | [16] 0.021 | [17] -0.031 | [18] 0.024

c1cc(OCCN2CCCCC2)cc(-c2n[nH]c3ccc(-c4nnc[nH]4)cc23)c1
inactive: [2] 0.023 | [3] -0.063 | [4] -0.006 | [5] -0.161 | [6] 0.008 | [7] 0.035 | [8] -0.229 | [9] 0.029 | [10] -0.06 | [11] -0.096 | [19] -0.275 | [13] -0.043 | [14] 0.078 | [15] -0.083 | [16] -0.003 | [17] 0.092 | [18] 0.021

CCn1cc(-c2ccnc3[nH]c(-c4cccc(CN(C)C)c4)cc23)c(-c2ccc(NC(=O)N(C)C)cc2)n1
inactive: [2] -0.16 | [3] -0.017 | [4] -0.009 | [5] 0.07 | [6] 0.032 | [7] 0.022 | [8] 0.141 | [9] 0.018 | [10] -0.102 | [11] 0.036 | [12] 0.095 | [19] 0.01 | [14] 0.091 | [15] 0.092 | [16] 0.097 | [17] -0.077 | [18] 0.022

Cn1c2cc(S(C)=O)sc2c2cnn(Cc3cccc(N)c3)c(=O)c21 (stereo unspecified)
inactive: [1] 0.098 | [2] 0.019 | [3] 0.022 | [4] -0.003 | [5] 0.099 | [6] -0.031 | [7] -0.034 | [8] -0.014 | [9] -0.023 | [10] -0.003 | [11] 0.237 | [12] 0.34 | [19] 0.084 | [14] 0.008 | [15] 0.259 | [16] 0.021 | [17] -0.061 | [18] -0.006

Cn1cc(-c2ccc3c(c2)CCN3C(=O)Cc2cccc(C(F)(F)F)c2)c2c(N)ncnc21
active: [20] -0.86
inactive: [2] -0.021 | [3] -0.02 | [4] 0.067 | [5] -0.161 | [6] 0.049 | [7] -0.023 | [8] 0.07 | [9] 0.053 | [10] -0.129 | [11] 0.142 | [12] 0.306 | [19] -0.163 | [13] 0.01 | [14] 0.059 | [16] -0.041 | [17] 0.067 | [18] -0.013

c1cn2cc(-c3ccc4cn[nH]c4c3)nc(Nc3ccc(N4CCOCC4)cc3)c2n1 [entospletinib]
inactive: [2] 0.036 | [3] 0.128 | [4] 0.019 | [5] 0.011 | [6] 0.034 | [7] -0.116 | [8] 0.174 | [9] -0.043 | [10] 0.015 | [11] 0.011 | [19] 0.031 | [13] 0.1 | [14] -0.14 | [15] 0.004 | [16] -0.111 | [17] 0.021 | [18] 0.037

CO[C@H]1C[C@@H]2CC[C@@H](C)[C@@](O)(O2)C(=O)C(=O)N2CCCC[C@H]2C(=O)O[C@H]([C@H](C)C[C@@H]2CC[C@H](n3cnnn3)[C@H](OC)C2)CC(=O)[C@H](C)/C=C(\C)[C@@H](O)[C@@H](OC)C(=O)[C@H](C)C[C@H](C)/C=C/C=C/C=C/1C [zotarolimus]
inactive: [2] -0.035 | [3] -0.012 | [4] -0.045 | [5] -0.028 | [6] 0.006 | [7] -0.034 | [8] -0.05 | [9] 0.093 | [10] 0.067 | [11] -0.007 | [12] -0.483 | [19] -0.084 | [13] 0.066 | [20] -0.024 | [14] 0.099 | [16] -0.008 | [17] -0.017 | [18] -0.011

NC(=O)Nc1cc(-c2cccc(F)c2)sc1C(=O)N[C@H]1CCCNC1
active: [7] 0.282
inactive: [1] 0.003 | [2] -0.046 | [3] -0.041 | [4] 0.12 | [5] -0.044 | [6] -0.04 | [8] -0.108 | [9] -0.042 | [10] 0.07 | [11] 0.016 | [12] 0.015 | [13] 0.007 | [14] -0.008 | [15] 0.123 | [16] 0.061 | [17] -0.028 | [18] 0.076

Source: the supplement of paper PMC10849652
